# PubChem BioAssay AID1159580 (chemical genetic matrix, 2015)
# In all, about 5,500 compounds went through this assay and about 2,000 (36%) were called active. Another 18% or so got no clear call; they are omitted. This is one part of the list. A number with no mark means an inactive call. No stated cut-off is given here; in the data, active means normalized growth mostly below about 0.91 (no sharp cut-off); inconclusive means no clear call, values can overlap the other calls; inactive means mostly above about 0.92.
# Assay: chemical genetic growth profiling, strain panel (AID 1159580);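 further: tested at 20 µM; growth read once vehicle control cultures reached saturation at 30 °C; 1 = growth at the plate median or of vehicle wells; lower values mean less growth of the strain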
# Details: S. cerevisiae deletion strains, growth OD
# [1] = locus YAL013W, strain DEP1, active compounds read low
# [2] = locus YGR078C, strain PAC10, active compounds read low
# [3] = locus YMR263W, strain SAP30, active compounds read low
# [4] = locus YMR307W, strain GAS1, active compounds read low
# [5] = locus YNL128W, strain TEP1, active compounds read low
# [6] = locus YNL153C, strain GIM3, active compounds read low
# [7] = locus YPL055C, strain LGE1, active compounds read low
# [8] = locus YBR229C, strain ROT2, active compounds read low
# [9] = locus YDL101C, strain DUN1, active compounds read low
# [10] = locus YDR150W, strain NUM1, active compounds read low
# [11] = locus YEL061C, strain CIN8, active compounds read low
# [12] = locus YGR229C, strain SMI1, active compounds read low
# [13] = locus YHR030C, strain SLT2, active compounds read low
# [14] = locus YHR087W, strain rtc3, active compounds read low
# [15] = locus YJR043C, strain POL32, active compounds read low
# [16] = locus YJR075W, strain HOC1, active compounds read low
# [17] = locus YLR039C, strain RIC1, active compounds read low
# [18] = locus YLR058C, strain SHM2 (second series), active compounds read low
# [19] = locus YLR085C, strain ARP6, active compounds read low
# [20] = locus YLR262C, strain YPT6, active compounds read low
# [21] = locus YML094W, strain GIM5, active compounds read low
# [22] = locus YMR219W, strain ESC1, active compounds read low
# [23] = locus YNL298W, strain CLA4 (second series), active compounds read low
# [24] = locus YNL322C, strain KRE1, active compounds read low
# [25] = locus YNR030W, strain Alg12, active compounds read low
# [26] = locus YPL241C, strain CIN2, active compounds read low
# [27] = locus YPR135W, strain CTF4, active compounds read low
smiles,measurement,setting,value
Nc1ncnc2c1ncn2[C@@H]1O[C@H](C(=O)NC2CC2)[C@H](O)C1O (some centres undefined),normalized growth,[1],1
same,normalized growth,"locus YAL040C, strain CLN3, active compounds read low",0.986
same,normalized growth,"locus YCL061C, strain MRC1 (second series), active compounds read low",1
same,normalized growth,"locus YER002W, strain NOP16, active compounds read low",1
same,normalized growth,[2],1.01
same,normalized growth,[3],0.986
same,normalized growth,[4],1.04
same,normalized growth,[5],0.998
same,normalized growth,[6],1.03
same,normalized growth,"locus YNL175C, strain NOP13, active compounds read low",1
same,normalized growth,"locus YNL197C, strain WHI3, active compounds read low",0.986
same,normalized growth,"locus YNL224C, strain SQS1, active compounds read low",1.01
same,normalized growth,"locus YOR083W, strain WHI5 (second series), active compounds read low",1.01
same,normalized growth,[7],1
O=[N+]([O-])c1ccc(-c2nn[nH]n2)cc1,normalized growth,[1],0.992
same,normalized growth,[8],0.987
same,normalized growth,[9],0.988
same,normalized growth,[10],1.01
same,normalized growth,[11],1.01
same,normalized growth,[2],0.989
same,normalized growth,[12],0.987
same,normalized growth,[13],0.955
same,normalized growth,[14],0.993
same,normalized growth,[15],1.01
same,normalized growth,[16],0.992
same,normalized growth,"locus YKL190W, strain CNB1, active compounds read low",0.975
same,normalized growth,[17],0.968
same,normalized growth,[18],0.984
same,normalized growth,[19],1.04
same,normalized growth,[20],0.871
same,normalized growth,[21],1.04
same,normalized growth,[22],0.994
same,normalized growth,[3],1.01
same,normalized growth,[4],1.11
same,normalized growth,[5],0.971
same,normalized growth,[6],0.995
same,normalized growth,[23],0.965
same,normalized growth,[24],0.99
same,normalized growth,[25],0.98
same,normalized growth,[7],0.993
same,normalized growth,[26],0.999
same,normalized growth,[27],0.967
COC(=O)CSCCc1nc(-c2ccc([N+](=O)[O-])cc2)cs1,normalized growth,[1],1
same,normalized growth,[8],0.972
same,normalized growth,"locus YCL061C, strain MRC1, active compounds read low",0.97
same,normalized growth,[9],0.967
same,normalized growth,"locus YDL134C, strain PPH21, active compounds read low",0.976
same,normalized growth,[10],0.991
same,normalized growth,[11],0.986
same,normalized growth,[2],0.978
same,normalized growth,[12],0.965
same,normalized growth,[13],0.683 (active)
same,normalized growth,[14],0.987
same,normalized growth,[15],0.971
same,normalized growth,[16],0.946
same,normalized growth,[17],0.919
same,normalized growth,[18],0.964
same,normalized growth,[19],0.717 (active)
same,normalized growth,[20],0.915
same,normalized growth,[21],0.994
same,normalized growth,[22],0.975
same,normalized growth,[3],0.968
same,normalized growth,[6],1.01
same,normalized growth,[23],0.927
same,normalized growth,[24],0.965
same,normalized growth,[25],0.969
same,normalized growth,[7],0.971
same,normalized growth,[26],0.911
same,normalized growth,[27],0.894
